Calls of active or inactive are those of the source. Rule for the calls: active = hit-call score of the fitted dose curve at least 0.9, where 1 is the maximum; inactive = score below 0.9.
Legend:
Conditions in all cases: mRNA level, 48 h; actives raise or lower the signal
[1] = read-out: sulfotransferase 2A1 (SULT2A1), SULT2A1 (gene 6822); test: LTEA_HepaRG_SULT2A1: Life Technologies and Expression Analysis (LTEA) Assay for sulfotransferase 2A1 (SULT2A1) using HepaRG (AID 2283531)
How it was run: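 Differentiated human HepaRG cells in serum-free induction medium were exposed for 48 h to eight half-log concentrations (top 100 uM, 0.5% DMSO). SULT2A1 mRNA was measured by qRT-PCR, normalized to ACTB, GAPDH and POLR2A, and fitted bidirectionally against DMSO.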

[2] = read-out: Transforming Growth Factor (TGFA), TGFA (gene 7039); test: LTEA_HepaRG_TGFA: Life Technologies and Expression Analysis (LTEA) Assay for Transforming Growth Factor (TGFA) using HepaRG (AID 2283532)
How it was run: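 TGFA transcript quantified by qRT-PCR (Fluidigm arrays) against three housekeeping genes, after 48 hours chemical treatment of HepaRG cells. Top concentration 100 uM with half-log dilutions, 8 points, duplicates, 0.5% DMSO.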

[3] = read-out: Transforming Growth Factor (TGFB1), TGFB1 (gene 7040); test: LTEA_HepaRG_TGFB1: Life Technologies and Expression Analysis (LTEA) Assay for Transforming Growth Factor (TGFB1) Transporter using HepaRG (AID 2283533)
How it was run: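 Differentiated human HepaRG cells in serum-free induction medium were exposed in duplicate for 48 h to eight concentrations (top 100 uM, half-log steps, 0.5% DMSO). TGFB1 mRNA was quantified by qRT-PCR, normalized to ACTB, GAPDH, POLR2A, and fitted bidirectionally against DMSO.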

[4] = read-out: TIMP1, TIMP1 (gene 7076); test: LTEA_HepaRG_TIMP1: Life Technologies and Expression Analysis (LTEA) Assay for TIMP1 using HepaRG (AID 2283534)
How it was run: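 Differentiated human HepaRG cells in serum-free induction medium were exposed 48 h to chemicals (8 half-log concentrations, top 100 uM, 0.5% DMSO). TIMP1 mRNA was quantified by TaqMan qRT-PCR, normalized to ACTB/GAPDH/POLR2A; bidirectional fit versus DMSO.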

[5] = read-out: Tumor necrosis factor receptor 1 (TNFRSF1A), TNFRSF1A (gene 7132); test: LTEA_HepaRG_TNFRSF1A: Life Technologies and Expression Analysis (LTEA) Assay for Tumor necrosis factor receptor 1 (TNFRSF1A) using HepaRG (AID 2283535)
How it was run: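 Differentiated human HepaRG cells were exposed in duplicate for 48 h in serum-free induction medium to eight concentrations (top 100 uM, half-log steps, 0.5% DMSO). TNFRSF1A mRNA was quantified by qRT-PCR, normalized to ACTB, GAPDH and POLR2A, then fitted bidirectionally against DMSO.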

[6] = read-out: Thyroid Hormone Responsive (THRSP), THRSP (gene 7069); test: LTEA_HepaRG_THRSP: Life Technologies and Expression Analysis (LTEA) Assay for Thyroid Hormone Responsive (THRSP) using HepaRG (AID 2283536)
How it was run: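 THRSP transcript quantified by Fluidigm qRT-PCR against three housekeeping genes after 48 h chemical exposure of HepaRG cells in serum-free induction medium; eight-point half-log series, top 100 uM, 0.5% DMSO vehicle, duplicate wells.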

[7] = read-out: UDP glucuronosyltransferase (UGT1A1), UGT1A1 (gene 54658); test: LTEA_HepaRG_UGT1A1: Life Technologies and Expression Analysis (LTEA) Assay for UDP glucuronosyltransferase (UGT1A1) using HepaRG (AID 2283538)
How it was run: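 mRNA induction or loss of UGT1A1, by TaqMan qRT-PCR, in duplicate HepaRG wells after 48 h exposure to half-log dilutions topping at 100 uM; DMSO (0.5%) served as baseline.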

[8] = read-out: UDP glucuronosyltransferase (UGT1A6), UGT1A6 (gene 54578); test: LTEA_HepaRG_UGT1A6: Life Technologies and Expression Analysis (LTEA) Assay for UDP glucuronosyltransferase (UGT1A6) using HepaRG (AID 2283539)
How it was run: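 Human HepaRG cells were dosed for 48 h in serum-free induction medium with 0.5% DMSO vehicle, eight-point half-log series from 100 uM, in duplicate. UGT1A6 mRNA was measured by qRT-PCR, normalized to ACTB, GAPDH, POLR2A, and fitted bidirectionally against DMSO.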

[9] = read-out: X-box binding protein 1 (XBP1), XBP1 (gene 7494); test: LTEA_HepaRG_XBP1: Life Technologies and Expression Analysis (LTEA) Assay for X-box binding protein 1 (XBP1) using HepaRG (AID 2283540)
How it was run: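 Differentiated human HepaRG cells in serum-free induction medium were exposed in duplicate for 48 h to eight half-log concentrations up to 100 uM in 0.5% DMSO. XBP1 mRNA was quantified by qRT-PCR, normalised to ACTB, GAPDH and POLR2A, with bidirectional fitting against DMSO.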

[10] = read-out: Cellular tumor antigen p53 (Homo sapiens) (UniProt P04637); test: LTEA_HepaRG_TP53: Life Technologies and Expression Analysis (LTEA) Assay for Tumor Protein P53 (TP53) using HepaRG (AID 2283537)
How it was run: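 Read-out is TP53 transcript level by microfluidic qRT-PCR, normalised to three housekeeping genes and fitted bidirectionally against DMSO. Human HepaRG cells received compounds for 48 h, highest concentration 100 uM.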

Measured: AC50

Sequence of Cellular tumor antigen p53 (Homo sapiens) (P04637 whole entry, looked up): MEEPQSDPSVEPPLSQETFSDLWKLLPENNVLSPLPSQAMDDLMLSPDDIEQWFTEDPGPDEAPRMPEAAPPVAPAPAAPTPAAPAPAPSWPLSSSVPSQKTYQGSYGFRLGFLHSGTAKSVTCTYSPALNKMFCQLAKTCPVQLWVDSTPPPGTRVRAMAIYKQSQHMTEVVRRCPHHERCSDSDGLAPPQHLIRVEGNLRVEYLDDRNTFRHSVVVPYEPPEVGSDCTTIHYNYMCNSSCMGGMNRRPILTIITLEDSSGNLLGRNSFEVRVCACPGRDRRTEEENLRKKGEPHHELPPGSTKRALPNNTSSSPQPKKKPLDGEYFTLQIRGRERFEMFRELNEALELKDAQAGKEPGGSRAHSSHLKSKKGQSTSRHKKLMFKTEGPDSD

CCCN(CCC)c1c([N+](=O)[O-])cc(C(F)(F)F)cc1[N+](=O)[O-]
active: [7] 29.2 µM
not listed: [10]
inactive: all other assays above

CC(C)N(C(=O)COc1nnc(C(F)(F)F)s1)c1ccc(F)cc1
active: [1] 13.8 µM | [9] 28.5 µM
not listed: [6] | [8]
inactive: all other assays above

Cc1[nH]c(=O)n(C(C)(C)C)c(=O)c1Cl
active: [6] 50 µM | [7] 31 µM
not listed: [10]
inactive: all other assays above

Clc1ccccc1-c1nnc(-c2ccccc2Cl)nn1
active: [6] 50 µM | [7] 10.7 µM
not listed: [10]
inactive: all other assays above

O=[N+]([O-])c1c(Cl)c(Cl)c(Cl)c(Cl)c1Cl
active: [7] 17.2 µM
inactive: all other assays above

O=C1c2ccccc2C(=O)N1SC(Cl)(Cl)Cl
inactive: all assays above

CNC(=O)CSP(=S)(OC)OC
not listed: [10]
inactive: all other assays above

O=[N+]([O-])/N=C1\NCCN1Cc1ccc(Cl)nc1
active: [1] 31.8 µM | [5] 28.1 µM | [6] 50 µM | [9] 25.5 µM
not listed: [10]
inactive: all other assays above

COP(=S)(OC)Oc1ccc(SC)c(C)c1
active: [7] 25.2 µM
inactive: all other assays above

CCC(C)(C)C(=O)OC1=C(c2ccc(Cl)cc2Cl)C(=O)OC12CCCCC2
inactive: all assays above

N#CN
not listed: [10]
inactive: all other assays above

COP(=O)(OC)OC=C(Cl)Cl
not listed: [10]
inactive: all other assays above

CCOC1Oc2ccc(OS(C)(=O)=O)cc2C1(C)C (stereo not given)
active: [1] 83.5 µM | [2] 90.8 µM | [6] 89.3 µM | [7] 11.8 µM | [8] 85.4 µM
inactive: [3] | [4] | [5] | [9]

O=C(NC(=O)c1c(F)cccc1F)Nc1ccc(OC(F)(F)C(F)OC(F)(F)F)c(Cl)c1 (stereo not given)
active: [6] 6.25 µM
not listed: [10]
inactive: all other assays above

C#CCN1C(=O)COc2cc(F)c(N3C(=O)C4=C(CCCC4)C3=O)cc21
active: [7] 1.95 µM
not listed: [10]
inactive: all other assays above

CC[C@H](C)[C@H]1O[C@]2(C=C[C@@H]1C)C[C@@H]1C[C@@H](C/C=C(\C)[C@@H](O[C@H]3C[C@H](OC)[C@@H](O[C@H]4C[C@H](OC)[C@@H](O)[C@H](C)O4)[C@H](C)O3)[C@@H](C)/C=C/C=C3\CO[C@@H]4[C@H](O)C(C)=C[C@@H](C(=O)O1)[C@]34O)O2 (tested in a mixture with another compound)
active: [1] 8.58 µM | [2] 13.9 µM | [3] 55.3 µM | [4] 11.7 µM | [5] 51.4 µM | [10] 6.99 µM | [8] 18.6 µM
inactive: [6] | [9]

CCC(C)Nc1c([N+](=O)[O-])cc(C(C)(C)C)cc1[N+](=O)[O-] (stereo not given)
active: [7] 13.1 µM | [9] 73.8 µM
not listed: [10]
inactive: all other assays above

CCCN(CCOc1c(Cl)cc(Cl)cc1Cl)C(=O)n1ccnc1
inactive: [4] | [5]
active: [1] 34.9 µM | [2] 50 µM | [3] 27.6 µM | [6] 3.79 µM | [10] 17.6 µM | [7] 73.7 µM | [8] 72.5 µM | [9] 78.8 µM

CNC(=O)/C=C(\C)OP(=O)(OC)OC
not listed: [10]
inactive: all other assays above

C[C@H]1[C@H](c2ccc(Cl)cc2)SC(=O)N1C(=O)NC1CCCCC1
active: [1] 93.4 µM | [2] 69.5 µM | [3] 50 µM | [6] 90.2 µM | [10] 82.3 µM | [7] 88.6 µM | [8] 78.8 µM
inactive: [4] | [5] | [9]

OCCOc1ccccc1
inactive: all assays above

CC(C)(C)C(O)/C(=C\c1ccc(Cl)cc1Cl)n1cncn1 (stereo not given)
active: [1] 35.2 µM | [4] 69.2 µM | [7] 69.2 µM | [8] 36.4 µM
inactive: all other assays above

O=S1OCC2C(CO1)C1(Cl)C(Cl)=C(Cl)C2(Cl)C1(Cl)Cl (stereo not given)
active: [1] 91.7 µM | [3] 72.1 µM | [6] 41.7 µM | [10] 70.2 µM
inactive: all other assays above
